Entries with a potency or affinity are not part of this list. Results filed as inconclusive are left out. Active and inactive are the calls of the source. Unless noted, how the calls were made is not given here.
Key:
[1] = cytotoxicity in PAX8-dependent RMG-1 cells, dose response, cell-based, cherry-pick (AID 687029;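 active means signal drop whose fitted half-maximal concentration is at most twice the top valid dose, in every test run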;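 further: cells exposed to compound for 96 hours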)
[2] = cytotoxicity in IOSE-T80 ovarian epithelial cells, dose response, selectivity assay for PAX8 inhibitor project, cell-based, cherry-pick (AID 687032;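 active means fitted half-maximal concentration for viability loss no higher than twice the top valid dose, in every repeat run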;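 further: cells exposed to compound for 96 h before reading; 0% = neutral control wells and -100% = 2 µM mitoxantrone kill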)
[3] = inhibitors of CMV-promoter luciferase reporter, dose response, counter-screen for Pax8 inhibitor project, cell-based, HEK293, luminescence, dry powder (AID 743020;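 active means signal-lowering compounds whose fitted half-maximal concentration is at or below twice the top tested dose in every run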;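 further: HEK293 cells stably expressing the CMV luciferase reporter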)
[4] = non-specific cell cytotoxicity, dose response, cytotoxicity control for PAX8 inhibitor project, plate reader, dry powder samples (AID 743021)
[5] = IGROV1 ovarian cancer cell cytotoxicity, dose response, PAX8 inhibitor project, plate reader, dry powder samples (AID 743043);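 further: more negative means fewer viable cells or more cytotoxicity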
[6] = NIH:OVCAR-3 ovarian cancer cell cytotoxicity, dose response, PAX8 inhibitor project, plate reader, dry powder samples (AID 743044); conditions: max activity: at 35 µM, hits give low values unless noted
[7] = IOSE-T80 ovarian epithelial cell cytotoxicity, dose response, cytotoxicity control for PAX8 inhibitor project, plate reader, dry powder samples (AID 743045);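 further: 0% = neutral control median and -100% = positive control median; more negative values mean more cell killing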
[8] = A2780 ovarian cancer cell cytotoxicity, dose response, cytotoxicity control, plate reader, dry powder samples (AID 743046);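 further: 0% = neutral control wells and -100% = cytotoxic reference compound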
[9] = cytotoxicity in OVCAR8 ovarian cancer cells, dose response, PAX8 project, cell-based, plate reader, dry powder samples (AID 743197)

Measured: max activity

C[C@@H]1CN([C@@H](C)CO)C(=O)c2cc(NC(=O)NC3CCCCC3)ccc2O[C@@H](C)CCCCO[C@H]1CN(C)Cc1ccc(C(F)(F)F)cc1
inactive: [1] | [2] | [3] | [4] | [5] | [6] -25.9% | [7] | [8] | [9]

COc1ccc(CN(C)C[C@@H]2OCCCC[C@@H](C)Oc3ccc(NC(=O)Nc4ccc(C(F)(F)F)cc4)cc3C(=O)N([C@@H](C)CO)C[C@H]2C)cc1
inactive: [1] | [2] | [3] | [4] | [5] | [6] -5.22% [at 16 µM, hits give low values] | [7] | [8]

Cc1ccc(S(=O)(=O)N(C)C[C@@H]2OCCCC[C@H](C)Oc3ccc(NS(=O)(=O)c4ccc(Cl)cc4)cc3C(=O)N([C@H](C)CO)C[C@H]2C)cc1
inactive: [1] | [2] | [3] | [4] | [5] | [6] 19.8% [at 0.5 µM, hits give low values] | [7] | [8] | [9]

C[C@@H]1CN([C@@H](C)CO)C(=O)c2c(c3ccccc3n2C)-c2ccccc2CO[C@H]1CN(C)S(=O)(=O)c1ccccc1F
inactive: [1] | [2] | [3] | [4] | [5] | [6] -17.2% [at 18 µM, hits give low values] | [7] | [8]

C[C@@H]1CN([C@H](C)CO)C(=O)c2cc(NC(=O)Nc3ccccc3)ccc2O[C@@H](C)CCCCO[C@H]1CN(C)Cc1ccc(Cl)c(Cl)c1
inactive: [1] | [2] | [3] | [4] | [5] | [6] -19.3% | [7] | [8] | [9]

C[C@@H]1CCCCO[C@@H](CN(C)CC2CCCCC2)[C@@H](C)CN([C@@H](C)CO)C(=O)c2cc(NC(=O)Nc3ccc(C(F)(F)F)cc3)ccc2O1
inactive: [1] | [2] | [3] | [4] | [5] | [6] 17.1% [at 0.5 µM, hits give low values] | [7] | [8] | [9]

CC(C)CC#Cc1ccc2c(c1)O[C@H](CN(C)S(=O)(=O)c1ccc(F)cc1)[C@H](C)CN([C@@H](C)CO)S2(=O)=O
inactive: [1] | [2] | [3] | [4] | [5] | [6] -39.6% | [7] | [8] | [9]

C[C@H](CO)N1C[C@H](C)[C@H](CN(C)Cc2ccc3c(c2)OCO3)OCCCC[C@H](C)Oc2ccc(NS(=O)(=O)c3ccc(Cl)cc3)cc2C1=O
inactive: [1] | [2] | [3] | [4] | [5] | [6] 2.84% | [7] | [8] | [9]

O=C(C[C@@H]1C[C@H]2c3cc(NC(=O)C4CCOCC4)ccc3O[C@H]2[C@H](CO)O1)NCc1ccc(Oc2ccccc2)cc1
inactive: [1] | [2] | [3] | [4] | [5] | [6] -20% [at 8 µM, hits give low values] | [7] | [8] | [9]

C[C@@H]1CN([C@H](C)CO)C(=O)c2c(c3ccccc3n2C)-c2ccccc2CO[C@H]1CN(C)C(=O)Nc1cccc(C(F)(F)F)c1
inactive: [1] | [2] | [3] | [4] | [5] | [6] -25.5% [at 16 µM, hits give low values] | [7] | [8]

C[C@@H]1CCCCO[C@H](CN(C)Cc2ccc(Cl)c(Cl)c2)[C@H](C)CN([C@@H](C)CO)C(=O)c2cc(NC(=O)Nc3ccc(F)cc3)ccc2O1
inactive: [1] | [2] | [3] | [4] | [5] | [6] 22.7% [at 8 µM, hits give low values] | [7] | [8]

Cc1ccc(S(=O)(=O)N(C)C[C@@H]2OCCCC[C@H](C)Oc3ccc(NS(=O)(=O)c4ccc(F)cc4)cc3C(=O)N([C@H](C)CO)C[C@H]2C)cc1
inactive: [1] | [2] | [3] | [4] | [5] | [6] -6.55% | [7] | [8]

C[C@H]1CCCCO[C@H](CN(C)C(=O)Nc2ccc(F)cc2)[C@@H](C)CN([C@@H](C)CO)C(=O)c2cc(NC(=O)Nc3ccc(C(F)(F)F)cc3)ccc2O1
inactive: [1] | [2] | [3] | [4] | [5] | [6] 8.44% [at 16 µM, hits give low values] | [7] | [8]

CN1c2ccc(-c3ccccc3)cc2[C@@H]2[C@@H](CCN2C(=O)NC2CCCCC2)[C@@H]1CO
inactive: [1] | [2] | [3] | [4] | [5] | [6] 7.48% [at 0.26 µM, hits give low values] | [7] | [8]

O=C(C[C@H]1CC[C@@H]2[C@H](COC[C@@H](O)CN2S(=O)(=O)c2cccc(Cl)c2)O1)Nc1ccc(-c2ccccc2)cc1
inactive: [1] | [2] | [3] | [4] | [5] | [6] -18.4% | [7] | [8]

C[C@H](CO)N1C[C@H](C)[C@H](CN(C)S(=O)(=O)c2ccc(F)cc2)OCCCC[C@H](C)Oc2ccc(NC(=O)Nc3ccc(F)cc3)cc2C1=O
inactive: [1] | [2] | [3] | [4] | [5] | [6] -19% [at 16 µM, hits give low values] | [7] | [8]

COc1ccc(-c2ccc3c(c2)[C@@H]2[C@@H](CCN2C(=O)C2CCCC2)[C@H](CO)N3C)cc1
inactive: [1] | [2] | [3] | [4] | [5] | [6] -19.3% [at 18 µM, hits give low values] | [7] | [8]

C[C@@H]1CCCCO[C@@H](CN(C)Cc2ccc(Cl)c(Cl)c2)[C@H](C)CN([C@H](C)CO)C(=O)c2cc(NC(=O)Nc3ccccc3)ccc2O1
inactive: [1] | [2] | [3] | [4] | [5] | [6] 13.2% [at 0.5 µM, hits give low values] | [7] | [8] | [9]

O=C(C[C@H]1C[C@@H]2c3cc(NC(=O)Nc4ccc(C(F)(F)F)cc4)ccc3O[C@@H]2[C@@H](CO)O1)NCCc1ccccc1
inactive: [1] | [2] | [3] | [4] | [5] | [6] -7.36% [at 8 µM, hits give low values] | [7] | [8]

Cc1ccc(S(=O)(=O)N(C)C[C@@H]2Oc3cc(C#Cc4ccncc4)ccc3S(=O)(=O)N([C@@H](C)CO)C[C@H]2C)cc1
inactive: [1] | [2] | [3] | [4] | [5] | [6] -28.9% [at 16 µM, hits give low values] | [7] | [8] | [9]

C[C@@H]1CN([C@H](C)CO)C(=O)Cc2cc(NC(=O)Nc3ccc(F)cc3)ccc2O[C@@H]1CN(C)Cc1ccc(Cl)c(Cl)c1
inactive: [1] | [2] | [3] | [4] | [5] | [6] 27.5% | [7] | [8] | [9]

C[C@H](CO)N1C[C@H](C)[C@@H](CN(C)CC2CCCCC2)Oc2ccc(NC(=O)Nc3ccc4c(c3)OCO4)cc2CC1=O
inactive: [1] | [2] | [3] | [4] | [5] | [6] 15.5% [at 1 µM, hits give low values] | [7] | [8] | [9]

O=S(=O)(c1ccc(F)cc1)N1C[C@H]2[C@@H](c3ccccc31)[C@H](CO)N2Cc1ccccc1Cl
inactive: [1] | [2] | [3] | [4] | [5] | [6] 16.9% | [7] | [8] | [9]

C[C@@H]1CN([C@@H](C)CO)S(=O)(=O)c2ccc(C#Cc3ccccc3F)cc2O[C@H]1CN(C)CC1CCOCC1
inactive: [1] | [2] | [3] | [4] | [5] | [6] -11.1% [at 8 µM, hits give low values] | [7] | [8] | [9]

Cc1ccc(S(=O)(=O)N(C)C[C@H]2Oc3ccc(NC(=O)Nc4ccc(C(F)(F)F)cc4)cc3CC(=O)N([C@H](C)CO)C[C@@H]2C)cc1
inactive: [1] | [2] | [3] | [4] | [5] | [6] 49.2% [at 16 µM, hits give low values] | [7] | [8] | [9]

Cc1ccc(S(=O)(=O)Nc2ccc3c(c2)C(=O)N([C@@H](C)CO)C[C@@H](C)[C@H](CN(C)Cc2ccc(Cl)c(Cl)c2)OCCCC[C@@H](C)O3)cc1
inactive: [1] | [2] | [3] | [4] | [5] | [6] -18.1% [at 4.2 µM, hits give low values] | [7] | [8] | [9]

C[C@@H]1CN([C@@H](C)CO)S(=O)(=O)c2ccc(C#Cc3ccc(F)cc3)cc2O[C@H]1CN(C)C(=O)NC1CCCCC1
inactive: [1] | [2] | [3] | [4] | [5] | [6] -9.84% | [7] | [8] | [9]
